Rows were chosen to be rich in hits. Some 2.9% of all compounds tested hit in one or more screens of this group.
ABHD5 PLIN5 PPI – blocks binding of human ABHD5 to perilipin-5; 360,000 tested, 0.78% active; inhibition, % at 4 µM; Split G. princeps luciferase complementation, luminescence, 4 h; AID 602281;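 active = inhibition above the mean inhibition across every tested compound plus 3 SD, cut at about 22% in these data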
DAGLB inh – blocks human DAGLB lipase activity; inhibition, % at 5.17 µM; Q8NCG7; 340,000 tested, 0.059% active; HEK293T DAGLB membrane lysate, EnzChek fluorogenic substrate; in the data active = inhibition above about 34%
Myeloid diff 2 – myeloid differentiation induction | 360,000 tested, 1% active | ER-HoxA9 myeloid progenitors, lysozyme-GFP differentiation, flow cytometry | calls only at 10 µM;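 active = normalized GFP-positive differentiation at or above the plate's own cutoff, the solvent-only control mean plus 3 SD; inconclusive = no clear call, values can overlap the other calls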;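 also: cells exposed to compound for four days before flow analysis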
HGIII-sPLA2 inh – Blocks human group III sPLA2 activity | QFRET BODIPY PC-A2 liposome hydrolysis, fluorescence | inhibition, % at 12.2 µM | 370,000 tested, 0.56% active | AID 743126;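 active = inhibition above mean plus 3 SD of compounds lying within the high and low control bounds, cut at about 19% in these data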
Target sequence (Q9NZ20 whole entry, looked up): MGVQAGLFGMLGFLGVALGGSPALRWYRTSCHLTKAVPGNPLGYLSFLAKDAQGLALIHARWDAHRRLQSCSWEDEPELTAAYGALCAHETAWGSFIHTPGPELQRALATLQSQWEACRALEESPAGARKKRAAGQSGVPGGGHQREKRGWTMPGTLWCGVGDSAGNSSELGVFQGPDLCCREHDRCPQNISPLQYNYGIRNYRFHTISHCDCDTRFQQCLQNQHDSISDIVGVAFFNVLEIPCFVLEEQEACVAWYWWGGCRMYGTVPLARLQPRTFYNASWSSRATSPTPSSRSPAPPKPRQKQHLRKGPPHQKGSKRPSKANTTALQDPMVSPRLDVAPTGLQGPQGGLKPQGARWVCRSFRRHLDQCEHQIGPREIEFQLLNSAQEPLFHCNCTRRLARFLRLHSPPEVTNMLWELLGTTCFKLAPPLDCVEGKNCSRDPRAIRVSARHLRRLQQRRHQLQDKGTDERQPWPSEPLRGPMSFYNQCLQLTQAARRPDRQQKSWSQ
Rtt109 HAT inh – C. albicans Rtt109 histone acetyltransferase inhibition; purified Rtt109/Vps75, ThioGlo CoA-SH fluorescence, 4 h; inhibition, % at 34.9 µM; 330,000 tested, 0.16% active; AID 540336;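 active = inhibition of at least 50% in every replicate; inconclusive = best replicate reaches 50% inhibition but some replicates fall short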
Cardio protect – modulators protecting cardiomyocytes from myocardial damage; H9c2 cardiomyocytes, H2O2 injury protection, ATPLite, 2 h; protection from H2O2 cell death, % at 20 µM; 360,000 tested, 0.63% active; AID 588492;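 active = compounds giving at least 50% protection of heart cells from peroxide-induced death in the single-dose screen, raw or plate-pattern-corrected value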
Each line names hits and unclear results; the compound was inactive in the other large screens.

Cc1cc(=O)oc2cc(OCC(=O)NCCc3ccccc3)ccc12	Myeloid diff 2 active
CSc1nc2ncc3c(n2n1)CC1c2ccccc2CCN1C3=O (centres undefined)	Cardio protect 59 (no result: Rtt109 HAT inh)
COc1ccc(/C=C2\C(=O)NCC(=O)N2C)cc1	Myeloid diff 2 active
Cc1cc(C)c2c(n1)SCC(=O)N2CC(=O)Nc1cccc(Cl)c1	none
CCOc1ccc(N2C(=O)/C(=C\c3ccccc3OC)S(=O)(=O)C2c2cccc([N+](=O)[O-])c2)cc1 (centres undefined)	none
COCCC(=O)N1CCC(Oc2ccc(C(=O)NC(C)CCn3cccn3)cc2)CC1 (centres undefined)	none
O=C(C1CCOCC1)N1CCCC(N2CCN(c3cccc(Cl)c3)CC2)C1 (centres undefined)	none
CCOC(=O)C(C)Oc1ccc(C2NC(=O)NC(C)=C2C(C)=O)cc1Br (centres undefined)	Cardio protect 55.2
N#C/C(=C\Nc1ccc2c(c1)OCCO2)c1nc2ccccc2[nH]1	Cardio protect 82
O=c1c2sccc2n(Cc2cc(=O)n3ccccc3n2)c(=O)n1-c1ccccc1	none
CN(CCOC(=O)c1cc2ccccc2o1)C1CN(Cc2cn(Cc3ccccc3Cl)nn2)S(=O)(=O)C1 (centres undefined)	none (no result: ABHD5 PLIN5 PPI, DAGLB inh, Myeloid diff 2, Rtt109 HAT inh, Cardio protect)
O=C(CCNC(=O)c1ccc([N+](=O)[O-])cc1)Nc1ccccc1N1CCCC1	none
CCC/C=C1/CCCOC(C(=O)NCc2cc(C)n(C)n2)(C(F)(F)F)C1 (centres undefined)	none
N#Cc1c(N2CCOCC2)nc(-c2ccco2)c2c1CCCC2	ABHD5 PLIN5 PPI 23.1
COc1ccc2cc(C(=O)C3CCCN(C(=O)c4cnn(C(C)C)c4)C3)ccc2c1 (centres undefined)	none
COc1cc(/C=N/NC(=O)c2ccncc2)ccc1OCC(=O)Nc1ccc(C)c(C)c1	Cardio protect 52.0
CC(C)CCNC(=O)c1cc(-c2ccncc2)nc2ccc(S(=O)(=O)N3CCOCC3)cc12	none
NC(=O)c1sc2cc(C(F)(F)F)cnc2c1-c1cccs1	none
Nc1ccc(-c2n[nH]c(=O)c3ccccc23)cc1N	Cardio protect 80 (no result: Myeloid diff 2)
COc1ccc(CNC(=O)c2ccc(Cn3nc(C)c([N+](=O)[O-])c3C)o2)cc1	Cardio protect 86.8
O=C(NCc1ccco1)c1ccc(-c2ccc3nccn3c2)cc1	ABHD5 PLIN5 PPI 22 (no result: DAGLB inh, Rtt109 HAT inh)
COc1ccc2c(c1)[nH]c1c(=O)n(CCN3CCCC3)cnc12	none
COc1ccc(OC)c(NC(=O)Nc2ccc(Cl)cc2)c1	none (no result: HGIII-sPLA2 inh)
COc1cc(/C=C(\C#N)C(=O)Nc2ccccc2)ccc1OCCN1CCOCC1	Cardio protect 53.5
O=C1ON=C(c2ccccc2)/C1=C/c1ccc(O)c(O)c1	Cardio protect 58
CCOC(=O)c1c(-c2ccccc2)csc1NC(=O)/C(C#N)=C/c1ccc(O)c(OC)c1	Myeloid diff 2 active
COC(=O)[C@@H]1Cc2c([nH]c3ccccc23)C2CCC(=O)N21 (some centres undefined)	none
S=c1[nH]nc(-c2n[nH]c3c2CCC3)n1N=Cc1cccs1	none (no result: ABHD5 PLIN5 PPI, DAGLB inh, Myeloid diff 2, Rtt109 HAT inh, Cardio protect)
CNC(=O)NC(=S)NC(=O)c1ccccc1Cl	none
NC(CCC(=O)NC(CS)C(=O)NCC(=O)O)C(=O)O (centres undefined)	Myeloid diff 2 active
CC(=O)NC(=S)Nc1cccc2ccc(C)nc12	none
O=C(CSc1nc2[nH]ncc2c(=O)n1-c1ccccc1)c1ccc2c(c1)OCCO2	Cardio protect 45.7
Cn1c(=O)n(CCc2ccccc2)c(=O)c2c1nc1n2CCCN1CCc1ccccc1	Cardio protect 106
Cc1ccc2nc(N3C(=O)C(O)=C(C(=O)c4ccc(C)o4)C3c3ccc(O)cc3)sc2c1 (centres undefined)	Myeloid diff 2 active
Cc1nn(C)c(NC(=O)c2ccc(Cl)cc2Cl)c1Br	Myeloid diff 2 active
CCc1ccc(C(=O)NNC(=O)CCN2CCN(Cc3ccccc3)CC2)cc1	none
CC(=O)c1ccc(OCC(O)CN(C)CCOc2ccc(Br)cc2)cc1 (centres undefined)	Myeloid diff 2 active
CC(C)(C)OC(=O)N1CCC(Cc2cc(-c3cccnc3)no2)(C(=O)O)CC1	Myeloid diff 2 active
Cc1c(N=Cc2cc3c(cc2[N+](=O)[O-])OCO3)cccc1[N+](=O)[O-]	Cardio protect 72
COc1ccc(-c2ccc(/C=N/NC(=O)c3cccnc3)o2)c([N+](=O)[O-])c1	Myeloid diff 2 active
O=C(COc1ccc2ccccc2c1Br)NCc1ccccn1	none
Nn1cc(-c2ccccc2)nc1SCC(=O)NCCN1C(=O)CSC1=O	none
Cc1cc(/C=N/n2c(COc3ccccc3)nc3ccccc3c2=O)c(O)c([N+](=O)[O-])c1	HGIII-sPLA2 inh 39
CC(=O)N1CCC2(CC1)C(C#N)=C(N)Oc1n[nH]c(C(F)(F)F)c12	none
COC(=O)c1ccccc1S(=O)(=O)N(Cc1ccco1)Cc1cc2cc(OC)ccc2[nH]c1=O	Cardio protect 59.3
Cc1ccc2c(c1)C(=O)N1[C@H]3c4cc(Cl)ccc4OC[C@@H]3[C@H](c3ccccc3)[C@]1(C)C(=O)N2	none
O=c1cc(CN2CCN(C/C=C/c3ccccc3)CC2)c2cc(O)ccc2o1	none
O=C(N/N=C/c1ccco1)c1ccccc1OCc1ccc(Br)cc1	Myeloid diff 2 active
CN(C)CCOC(C1CCCCC1)C1CCCCC1	none
Cc1nc2ccccc2c(=O)n1/N=C/c1cc(Br)ccc1O	Cardio protect 54.0
CCOC(=O)C1=C(C)NC2=C(C(=O)c3ccccc32)C1c1ccc([N+](=O)[O-])o1 (centres undefined)	Cardio protect 60.9
CCOC(=O)c1ccc(NS(=O)(=O)c2c(C)n(C)c(=O)n(C)c2=O)cc1	none
O=c1c2cc(F)ccc2sn1-c1ccccc1	ABHD5 PLIN5 PPI 98.6, Rtt109 HAT inh 132.3
Cc1cc(C)n2nc(C(=O)N/N=C/c3ccco3)nc2n1	none
CCOc1cccc(-c2nnc3n2N=C(c2cc(OC)ccc2OC)CS3)c1	none
C=CCNC(=O)c1onc(CSc2cccc3ccccc23)c1C(=O)O	none
COc1ccc2cc(C)c3nnc(SCc4cccnc4)n3c2c1	none
O=C(CCc1ccc(O)c(O)c1)N/N=C/c1ccc2c(c1)OCO2	Cardio protect 86.8
Cc1cccc(-c2c(NC(=O)c3ccco3)oc3c(C)cccc3c2=O)c1	Myeloid diff 2 active
CN1C(=O)C(Cl)(Cl)C(=O)c2ccccc21	ABHD5 PLIN5 PPI 88.1, Rtt109 HAT inh inconclusive (no result: HGIII-sPLA2 inh)
CC(C)(C)S(=O)N1Cc2cc(C(=O)NCc3ccc4c(c3)OCO4)nc(-c3cccc(-c4cc5ccccc5o4)c3)c2[C@@H]1CCO (some centres undefined)	ABHD5 PLIN5 PPI 24 (no result: DAGLB inh, Rtt109 HAT inh)
COc1ccccc1N1CCN(CC(=O)Nc2ccccc2C(=O)NC(C)c2ccccc2)CC1 (centres undefined)	none
CCC(=O)Nc1nonc1-c1nc2ccccc2n1Cc1ccccc1	none
CS(=O)(=O)N(CC(=O)NCCC1=CCCCC1)c1cccc([N+](=O)[O-])c1	none
N#C/C(=C\c1cccs1)c1nc2ccccc2[nH]1	none
C#CCN(C[C@@H]1[C@@H](OC(=O)NC2CC2)[C@@H](OC(=O)NC2CC2)Cn2c(=O)n(CCCCCC)c(=O)n21)S(=O)(=O)c1ccc(C)cc1	none (no result: Rtt109 HAT inh)
CCOc1ccc(C(C(=O)NC2CCCC2)N(C(=O)c2snc(C(N)=O)c2N)c2cccc(O)c2)cc1 (centres undefined)	Cardio protect 81

Screening results as filed in PubChem.
